The values that follow come from PubChem BioAssay (Tox21).

“And” between values parts separate entries of the source, which are not always exact repeats. Equal values may be shown once. Inconclusive results are not listed. Where a structure was tested more than once in an assay, its records may differ in their call. The source made the active and inactive calls. Unless noted, calls come from the whole dose curve; as a rule, active = well fitted curve in the direction sought with a large enough effect in the repeat runs; inconclusive = weak or mixed curves; inactive = no such curve, though single readings can be large; an effect the other way counts as inactive or inconclusive.

The nature of test [1]: qHTS assay to test for compound auto fluorescence at 535 nm (green) in HEK293 cells (AID 720680). A general note: Quantitative high-throughput screening tests each substance at several concentrations.
Test [2] is described as follows: qHTS assay to test for compound auto fluorescence at 460 nm (blue) in HEK293 cell free culture (AID 720681). In a few lines:
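Test compounds were pinned into cell-free culture medium (DMEM with 10% FBS) and fluorescence was read directly at Ex/Em 405/460 nm. Signals were expressed as fluorescence equivalents of triamterene, with DMSO vehicle as control.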

A short description of test [3]: qHTS assay to test for compound auto fluorescence at 535 nm (green) in HEK293 cell free culture (AID 720682). In a few lines: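 No cells present: wells hold DMEM supplemented with 10% FBS, into which compound or vehicle is pinned. Green emission is then recorded (485 nm excitation, 535 nm emission) and scaled to fluorescein.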
Test [4] in a line: qHTS assay to test for compound auto fluorescence at 590 nm (red) in HEK293 cell free culture (AID 720683). A digest of the protocol: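 Tox21 10K library compounds were pinned into cell-free DMEM with 10% FBS and fluorescence was read at excitation 540 nm. Activity is expressed as Rose Bengal sodium equivalency.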
The nature of test [5]: qHTS assay to test for compound auto fluorescence at 590 nm (red) in HepG2 cell free culture (AID 720684). In a few lines: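 Measured in medium alone (MEM containing 10% FBS) following pintool addition of compound; emission at 590 nm with 540 nm excitation, referenced to Rose Bengal sodium.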
Test [6] is described as follows: qHTS assay to test for compound auto fluorescence at 535 nm (green) in HepG2 cell free culture (AID 720686).
Test [7] is described as follows: qHTS assay to test for compound auto fluorescence at 460 nm (blue) in HepG2 cells (AID 720687). Note: potency is the fitted concentration of half-maximal effect. A digest of the protocol: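 Cells (2,000/well in MEM with 10% FBS) attached overnight at 37 C, then were exposed to compound or DMSO for 1 hr at 37 C, 5% CO2. Fluorescence read at Ex/Em 405/460 nm, expressed as triamterene-equivalent signal.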
Test [8] is described as follows: qHTS assay to identify small molecule antagonists of the glucocorticoid receptor (GR) signaling pathway - cell viability counter screen (AID 720693). Note: nearly all actives have a fitted effect of over 55% in size. Note: potency is the fitted concentration of half-maximal effect.
A short description of test [9]: qHTS assay for identifying genotoxic compounds that show differential cytotoxicity against isogenic chicken DT40 cell lines with known DNA damage response pathways - wild type cell line (AID 743012). Note: potency is the fitted concentration of half-maximal effect; nearly all actives have a fitted effect of over 60% in size. In a few lines:
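Quantitative HTS on parental DT40 cells: 40 h compound treatment at 37 C/5% CO2, with viability then determined by CellTiter-Glo luminescence. Values serve as the DNA repair-proficient reference for differential cytotoxicity.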

Test [10] can be described thus: qHTS assay for identifying genotoxic compounds that show differential cytotoxicity against isogenic chicken DT40 cell lines with known DNA damage response pathways - Rev3 mutant cell line (AID 743014). Note: nearly all actives have a fitted effect of over 55% in size. Note: potency is the fitted concentration of half-maximal effect.
Test [11] in a line: qHTS assay for identifying genotoxic compounds that show differential cytotoxicity against isogenic chicken DT40 cell lines with known DNA damage response pathways - Rad54/Ku70 mutant cell line (AID 743015). Note: nearly all actives have a fitted effect of over 60% in size. Note: potency is the fitted concentration of half-maximal effect.
The nature of test [12]: qHTS assay to identify small molecule antagonists of the androgen receptor (AR) signaling pathway - cell viability counter screen (AID 743033; note: nearly all actives have a fitted effect of over 45% in size; note: potency is the fitted concentration of half-maximal effect).
The nature of test [13]: qHTS assay to test for compound auto fluorescence at 460 nm (blue) in HepG2 cell free culture (AID 720685). A digest of the protocol: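 Compound (23 nL) or DMSO pinned into cell-free MEM with 10% FBS; blue fluorescence read at 405/460 nm excitation/emission, expressed as auto-fluorescence equivalency to triamterene.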
The target in test [14] is Androgen receptor (Homo sapiens) (UniProt P10275). Put plainly: qHTS assay to identify small molecule agonists of the androgen receptor (AR) signaling pathway (AID 743036; active = well fitted activation curve with a large enough effect in the signal ratio in the repeat runs, with a control signal flat, not every such curve was filed as active; the % refers to the signal ratio). In a few lines:
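Quantitative HTS of the Tox21 10K library in HEK293 cells bearing a stably integrated UAS-controlled beta-lactamase reporter. Compound exposure lasted 16 h at 37C. Reporter activity was detected by FRET substrate fluorescence after 2 h at room temperature.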

The target is the same in test [15]. The experiment in a line: qHTS assay to identify small molecule agonists of the androgen receptor (AR) signaling pathway using the MDA cell line (AID 743040; note: nearly all actives have a fitted effect of over 20% in size). A digest of the protocol:
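Luminescence from ONE-Glo, read after 30 min at room temperature, reflects MMTV-driven luciferase in MDA-kb2 cells (AR- and GR-responsive). Treatment lasted 16 h at 37C, 0% CO2.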

Test [16] can be described thus: qHTS assay to identify small molecule antagonists of the androgen receptor (AR) signaling pathway using the MDA cell line - cell viability counter screen (AID 743041; note: nearly all actives have a fitted effect of over 45% in size). In a few lines:
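Viability counter screen run alongside the AR antagonist reporter: cells seeded 5 h before compound, R1881 added, 16 h incubation at 37C without CO2, fluorescent CellTiter-Fluor signal quantified.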

For test [17], the target named is Androgen receptor (Homo sapiens) (UniProt P10275). Put plainly: qHTS assay to identify small molecule antagonists of the androgen receptor (AR) signaling pathway using the MDA cell line (AID 743042; note: nearly all actives have a fitted effect of over 55% in size; note: potency is the fitted concentration of half-maximal effect). A digest of the protocol: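 MDA-kb2 cells (human breast carcinoma, stably carrying an MMTV-luciferase reporter responsive to AR and GR) were plated at 3,000 cells/well and preincubated 5 hr at 37C, then given compound plus R1881 agonist for 16 h. ONE-Glo luminescence was read.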
Sequence of Androgen receptor (Homo sapiens) (P10275 whole entry, looked up): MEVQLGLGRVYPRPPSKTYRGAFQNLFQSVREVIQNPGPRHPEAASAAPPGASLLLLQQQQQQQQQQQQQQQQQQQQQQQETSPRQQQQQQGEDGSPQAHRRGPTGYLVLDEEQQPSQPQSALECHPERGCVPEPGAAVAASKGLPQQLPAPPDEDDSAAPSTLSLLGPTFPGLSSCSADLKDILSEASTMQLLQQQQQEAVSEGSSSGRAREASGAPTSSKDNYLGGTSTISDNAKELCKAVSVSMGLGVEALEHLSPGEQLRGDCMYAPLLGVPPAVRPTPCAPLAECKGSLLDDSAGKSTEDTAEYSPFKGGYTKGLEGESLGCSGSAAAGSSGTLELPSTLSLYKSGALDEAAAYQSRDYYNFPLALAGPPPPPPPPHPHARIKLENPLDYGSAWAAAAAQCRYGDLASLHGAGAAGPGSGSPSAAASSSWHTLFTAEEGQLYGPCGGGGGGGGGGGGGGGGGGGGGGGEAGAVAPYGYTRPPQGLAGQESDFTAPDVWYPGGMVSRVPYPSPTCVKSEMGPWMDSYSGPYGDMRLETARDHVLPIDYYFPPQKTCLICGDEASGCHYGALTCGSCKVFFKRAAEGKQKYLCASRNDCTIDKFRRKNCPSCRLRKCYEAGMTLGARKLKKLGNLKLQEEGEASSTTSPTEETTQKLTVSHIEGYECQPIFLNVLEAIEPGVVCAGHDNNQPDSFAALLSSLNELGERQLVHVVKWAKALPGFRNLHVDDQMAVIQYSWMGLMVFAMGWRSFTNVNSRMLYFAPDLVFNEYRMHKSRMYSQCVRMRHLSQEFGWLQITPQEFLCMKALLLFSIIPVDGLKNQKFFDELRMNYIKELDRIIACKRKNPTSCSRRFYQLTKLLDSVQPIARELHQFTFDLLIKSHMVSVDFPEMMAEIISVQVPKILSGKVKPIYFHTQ

Test [18] concerns the target Glucocorticoid receptor (Homo sapiens) (UniProt P04150). Put plainly: qHTS assay to identify small molecule agonists of the glucocorticoid receptor (GR) signaling pathway (AID 720691; active = well fitted activation curve with a large enough effect in the signal ratio in the repeat runs, not every such curve was filed as active; the % refers to the signal ratio). The following applies: GR-bla HeLa, beta-lactamase reporter ratio, 18 h; activation: at 62.4 µM (top of the series). A digest of the protocol: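 Beta-lactamase reporter activity, read as fluorescence intensity, was measured in GR-bla HeLa cells exposed to compounds for 18 h at 37 C and then loaded with LiveBLAzer B/G FRET substrate for 2 h at room temperature.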

Test [19] has the same target. The experiment in a line: qHTS assay to identify small molecule antagonists of the glucocorticoid receptor (GR) signaling pathway (AID 720692; active = well fitted inhibition curve with a large enough effect in the signal ratio in the repeat runs, not every such curve was filed as active; the % refers to the signal ratio; note: potency is the fitted concentration of half-maximal effect). In a few lines: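 Fluorescence from cleaved LiveBLAzer B/G FRET substrate reports GRE-driven beta-lactamase in HeLa cells; compounds are tested against 5 nM dexamethasone (final) over 18 h at 37 C, substrate incubation 2 h at room temperature.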

For test [20], the target named is Androgen receptor (Homo sapiens) (UniProt P10275). The experiment in a line: qHTS assay to identify small molecule antagonists of the androgen receptor (AR) signaling pathway (AID 743035; active = well fitted inhibition curve with a large enough effect in the signal ratio in the repeat runs, not every such curve was filed as active; the % refers to the signal ratio). A digest of the protocol:
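Cell line: GeneBLAzer AR-UAS-bla GripTite (HEK293). Stimulus: R1881 added after compound. Exposure: 16 h, 37C, 5% CO2. Readout: LiveBLAzer B/G FRET fluorescence after 2 h at room temperature.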
Tags give direction and shape of the fitted curve or compound fluorescence and quenching.

Sequence of Glucocorticoid receptor (Homo sapiens) (P04150 whole entry, looked up): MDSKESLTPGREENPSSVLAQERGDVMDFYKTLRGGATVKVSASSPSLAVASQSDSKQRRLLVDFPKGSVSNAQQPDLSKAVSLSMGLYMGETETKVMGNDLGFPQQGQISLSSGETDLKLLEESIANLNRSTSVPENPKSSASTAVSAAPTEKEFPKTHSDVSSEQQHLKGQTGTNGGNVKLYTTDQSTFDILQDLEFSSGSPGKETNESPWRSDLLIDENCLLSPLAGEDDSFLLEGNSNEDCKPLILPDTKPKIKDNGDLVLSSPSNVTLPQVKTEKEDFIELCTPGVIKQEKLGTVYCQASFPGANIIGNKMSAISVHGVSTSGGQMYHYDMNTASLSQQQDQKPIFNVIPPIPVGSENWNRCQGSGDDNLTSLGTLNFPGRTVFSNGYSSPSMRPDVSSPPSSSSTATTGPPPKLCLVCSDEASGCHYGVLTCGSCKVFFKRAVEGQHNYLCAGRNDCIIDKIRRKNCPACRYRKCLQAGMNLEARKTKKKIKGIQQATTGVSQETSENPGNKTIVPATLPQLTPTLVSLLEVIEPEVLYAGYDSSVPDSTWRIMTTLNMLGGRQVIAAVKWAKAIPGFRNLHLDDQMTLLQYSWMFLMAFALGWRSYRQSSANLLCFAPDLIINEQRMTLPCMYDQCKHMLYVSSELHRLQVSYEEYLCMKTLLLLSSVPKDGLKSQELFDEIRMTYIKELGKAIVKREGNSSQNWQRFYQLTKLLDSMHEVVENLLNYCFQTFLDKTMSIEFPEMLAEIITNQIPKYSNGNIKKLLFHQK

As to `CN1CCN(CCCN2c3ccccc3Sc3ccc(Cl)cc32)CC1`, the result in test [1], in [3], in [4] and in [5] was inactive. The Potency entry in test [2], in test [6] and in [7] was “inactive” each time. For the same molecule, the Potency in [8] was 23.9 µM (active); in test [9] it was 5.96 µM (active); in [10], 7.5 µM (active); in test [11], 8.41 µM (active); in test [12], 23.9 µM (active).

For the molecule `CN1[C@@H](CC(=O)c2ccccc2)CCC[C@H]1C[C@H](O)c1ccccc1`, the result in test [1], in test [3], in test [4] and in test [5] was inactive. The Potency entry in test [2], in test [6], in test [7], in [8], in test [10] and in [12] was “inactive” in each case. Besides, the Potency in test [9] was 26.6 µM (active).

As to `CCC1OC(=O)C[C@@H](O)[C@H](C)[C@@H](O[C@@H]2O[C@H](C)C[C@H](N(C)C)[C@H]2O)[C@@H](CC=O)C[C@@H](C)C(=O)/C=C/[C@]2(C)OC2C1C` (some centres not stated), the result in test [1], in test [3], in test [4] and in test [5] was inactive. Moreover, the Potency result in test [2], in test [13], in test [6], in test [8], in [12] and in test [14] was “inactive” each time. Moreover, the Potency result in test [15] and in test [16] was “inactive” in each case. The Potency in test [9] was 11.9 µM (active) and 4.73 µM (active); in test [11], 16.8 µM (active) and 7.5 µM (active); in test [17], 26.6 µM (active) and 23.7 µM (active).

`O=C1c2ccccc2C(=O)C1c1ccc(F)cc1`: the molecule was called inactive in [1], in test [3] and in test [4]. For the same molecule, the Potency entry in test [2], in [13], in [6], in test [7], in [18] and in test [19] was “inactive” in each case. Moreover, the Potency entry in [8], in test [11], in [12], in test [20], in test [14] and in test [15] was “inactive” in each case. The Potency result in [16] and in test [17] was “inactive” in each case.

Regarding `O=C1CC[C@@H](C(=O)N[C@H]2C[C@@H]2c2ccccc2)N1`, the result in [1], in test [3] and in test [4] was inactive. The Potency result in test [2], in test [13], in test [6], in test [7], in [18] and in test [8] was “inactive” each time. Further, the Potency entry in test [10], in test [11], in test [12] and in test [16] was “inactive” each time.

Turning to `COc1cc(/C=C/C(=O)CC(=O)/C=C/c2ccc(O)c(OC)c2)ccc1O`, the molecule was classed as inactive in [1], in test [3], in test [4] and in test [5]. The Potency result in test [2], in [6], in test [18], in test [8], in test [15] and in [16] was “inactive” throughout. The Potency was 39.8 µM [fluorescent] (active) in test [7]; 23.9 µM (active) and inactive in test [19]; 8.41 µM (active) and 21.1 µM (active) and 17.3 µM (active) in test [9]; 11.9 µM (active) and 12.3 µM (active) in test [10]; 10.6 µM (active) and 26.6 µM (active) and 10.9 µM (active) in [11]; “inactive and 43.9 µM (active)” in [12]. For the same molecule, the Potency in test [17] was 26.6 µM (active) and inactive and 13.8 µM (active).

Turning to `O=C1CCC(c2ccccc2)(C2CCN(Cc3ccccc3)CC2)C(=O)N1` (configuration not stated), the result in [1], in test [3] and in test [4] was inactive. Further, the Potency entry in [2], in [13], in test [6], in test [7], in test [18] and in [8] was “inactive” throughout. Besides, the Potency result in test [10], in test [12] and in test [16] was “inactive” each time.
